Experimental findings from PubChem BioAssay (NCI) are described below.

Some test systems named below: NCI-H23 lung; NCI-H226 lung; NCI-H322M lung; HOP-62 NSCLC; NCI-H460 lung; HOP-92 NSCLC; NCI-H522 lung; A549/ATCC NSCLC; 786-0 renal; COLO 205 colon.
Common to all, as to test: NCI-60 one-dose screen, 48 h (100 = growth as untreated, 0 = no growth, -100 = all killed)
Details in all cases: 10 µM unless noted

This is part of a sample that, as a whole, favours compounds with a hit. Of some 83,000 tested, about 20% had one in any assay.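 Cell lines were cultured in 96-well plates, exposed to a single compound concentration, and assessed for percent growth 48 hours later.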 A number with no mark means an inactive call. Active and inactive are the calls of the source. How the source made its calls: active means growth percent below 10; inactive means the rest.

`CCC1S/C(=N\N=C(\C)c2cc3cc(Cl)ccc3o2)N(c2ccccc2)C1=O` (stereo not given): the growth in the assay with NCI-H23 lung is 90.7%; in the assay on NCI-H226 lung, 113%; in the assay with NCI-H322M lung, 82.4%; in the assay with HOP-62 NSCLC, 100%; in the assay on NCI-H460 lung, 122%; in the assay with HOP-92 NSCLC, 71%. In addition, the growth in the assay with NCI-H522 lung was 160%; in the assay with A549/ATCC NSCLC, 132%; with 786-0 renal, 85.8%; in the assay on COLO 205 colon it was 118%.

Take `CC(=O)/C(=C/c1ccc([N+](=O)[O-])cc1)C(=O)c1ccccc1`: the growth is 88.1% in the assay with NCI-H23 lung; 81.5% with NCI-H226 lung; 100% with NCI-H322M lung; 79.8% in the assay on HOP-62 NSCLC; 107% in the assay on NCI-H460 lung; 70.1% in the assay on HOP-92 NSCLC. Moreover, the growth is 52% with NCI-H522 lung, 83.6% in the assay on A549/ATCC NSCLC, 92.5% in the assay on 786-0 renal and 90% with COLO 205 colon.

For `O=C(NC1CC(F)C1)c1cc2cccnc2n1-c1ccc(Cl)c(Cl)c1` (stereo not given), the growth with NCI-H23 lung is 100%; with NCI-H226 lung, 103%; in the assay with NCI-H322M lung it was 97.3%; in the assay on HOP-62 NSCLC it was 98.9%; in the assay with NCI-H460 lung, 101%; in the assay with HOP-92 NSCLC it was 83%. Further, the growth with NCI-H522 lung was 88.5%; in the assay on A549/ATCC NSCLC, 96.5%; in the assay with 786-0 renal, 95.2%; with COLO 205 colon, 109%.

Regarding `COc1cc(C(=O)c2c(-c3ccccc3)oc3c(OC)cccc23)cc(OC)c1OC`, the growth in the assay on NCI-H23 lung was 23.8%; in the assay with NCI-H226 lung it was 8.39% (active); with NCI-H322M lung it was 46.2%; in the assay with HOP-62 NSCLC it was 30%; in the assay on NCI-H460 lung, 3.18% (active); with HOP-92 NSCLC it was -1.18% (active). Besides, the growth in the assay with NCI-H522 lung was 13.9%; in the assay with A549/ATCC NSCLC, 17%; in the assay with 786-0 renal, 9.22% (active); in the assay on COLO 205 colon, -15.7% (active).

Turning to `Cc1cccc(N2CCC(=O)NC2=S)c1`, the growth is 98.5% in the assay on NCI-H23 lung; 97.3% in the assay on NCI-H226 lung; 101% with NCI-H322M lung; 110% in the assay with HOP-62 NSCLC; 104% in the assay with NCI-H460 lung; 105% in the assay with HOP-92 NSCLC. Besides, the growth with NCI-H522 lung is 97%; in the assay on A549/ATCC NSCLC, 99.1%; in the assay with 786-0 renal, 103%; in the assay on COLO 205 colon it was 119%.

For `COc1ccc(/C=C/C(=O)c2ccc(NC(=O)CSc3nc4c([nH]3)c(=O)n(C)c(=O)n4C)cc2)cc1OC`, the growth is 93% with NCI-H23 lung; 81.1% with NCI-H226 lung; 81% in the assay on NCI-H322M lung; 89.5% in the assay with HOP-62 NSCLC; 94.6% in the assay with NCI-H460 lung; 73.2% in the assay with HOP-92 NSCLC. The growth with NCI-H522 lung was 96.8%; in the assay on A549/ATCC NSCLC it was 87.7%; with 786-0 renal, 82.3%; in the assay on COLO 205 colon, 117%.

For the compound `NS(=O)(=O)c1ccc(C(=O)NN2C(=O)c3c(Br)c(Br)c(Br)c(Br)c3C2=O)cc1`, the growth was 104% with NCI-H23 lung; 102% in the assay on NCI-H226 lung; 111% in the assay with NCI-H322M lung; 105% with HOP-62 NSCLC; 110% in the assay with NCI-H460 lung; 99.4% with HOP-92 NSCLC. Moreover, the growth was 94.3% in the assay on NCI-H522 lung, 102% in the assay with A549/ATCC NSCLC, 103% in the assay with 786-0 renal and 112% in the assay on COLO 205 colon.

On to `Cc1c(Cl)cccc1C(=O)Nc1nc2c(s1)CN(C(=O)c1ccc(C(F)(F)F)cc1)CC2`, for which the growth in the assay on NCI-H23 lung is 33.7%; in the assay with NCI-H226 lung, 50.9%; in the assay with NCI-H322M lung it was 45.2%; in the assay with HOP-62 NSCLC, 41.8%; in the assay on NCI-H460 lung, 0.935% (active); in the assay on HOP-92 NSCLC, 35.9%. In addition, the growth was 11.4% in the assay on NCI-H522 lung, 25.5% with A549/ATCC NSCLC, 40.3% in the assay with 786-0 renal and 6.86% (active) in the assay with COLO 205 colon.

For the compound `CO[C@H](C(=O)[C@@H](O)[C@@H](C)O)[C@@H]1Cc2cc3cc(O[C@H]4C[C@@H](O[C@H]5C[C@@H](O)[C@H](O)C(C)O5)[C@H](O)C(C)(O)O4)cc(O)c3c(O)c2C(=O)[C@H]1O[C@H]1C[C@@H](O[C@H]2C[C@@H](O[C@H]3C[C@@H](OC)[C@H](O)C(C)O3)[C@@H](O)C(C)O2)[C@H](O)C(C)O1` (stereo not given in full), the growth was 16.4% in the assay with NCI-H23 lung; -29.7% (active) in the assay with NCI-H226 lung; 21.1% with NCI-H322M lung; 1.64% (active) in the assay on HOP-62 NSCLC; 12.9% in the assay with NCI-H460 lung; 25.2% in the assay with HOP-92 NSCLC. In addition, the growth with NCI-H522 lung is -17.6% (active); in the assay with A549/ATCC NSCLC, 6.26% (active); in the assay on 786-0 renal, 26.6%; with COLO 205 colon, -42.4% (active).

`O=C1c2cccc3cccc(c23)C(=O)N1C/C=C/c1ccc2c3c(cccc13)C(=O)N(CCO)C2=O`: the growth in the assay with NCI-H23 lung is 69.6%; with NCI-H226 lung, 58.3%; in the assay with NCI-H322M lung it was 62.9%; in the assay on HOP-62 NSCLC, 70.6%; with NCI-H460 lung, 72.6%; with HOP-92 NSCLC it was 2.53% (active). For the same compound, the growth with NCI-H522 lung was 89.2%; in the assay with A549/ATCC NSCLC, 81.2%; in the assay with 786-0 renal, 84.4%; in the assay on COLO 205 colon, 68.3%.

For `Cc1ccc(-c2nc(/C=C3/C(=O)Nc4ccc(F)cc43)c3ccccn23)cc1`, the growth in the assay on NCI-H23 lung is 77.1%; in the assay with NCI-H226 lung, 95.2%; in the assay on NCI-H322M lung, 91.6%; in the assay on HOP-62 NSCLC, 92.8%; with NCI-H460 lung, 36%; in the assay with HOP-92 NSCLC it was 82.2%. Besides, the growth in the assay with NCI-H522 lung was 62.7%; in the assay with A549/ATCC NSCLC it was 81.8%; in the assay with 786-0 renal it was 112%; in the assay with COLO 205 colon it was 81.9%.

As for `O=C(NNc1cnccn1)c1nc2cc(F)ccc2n2cccc12`, the growth with NCI-H23 lung was 25.4%; in the assay with NCI-H226 lung it was 14.1%; in the assay with NCI-H322M lung, 18%; with HOP-62 NSCLC it was 15%; in the assay with NCI-H460 lung, 2.78% (active); in the assay on HOP-92 NSCLC, 34.9%. Moreover, the growth was -2.38% (active) with NCI-H522 lung, 11.1% with A549/ATCC NSCLC, 28.6% with 786-0 renal and 7.25% (active) in the assay on COLO 205 colon.

As for `CO[C@H]1CC(=O)n2c3ccccc3c3c4c(c5c6ccccc6n1c5c32)C(=O)NC4=O`, the growth is 63.3% with NCI-H23 lung; 52.1% in the assay with NCI-H226 lung; 63.5% in the assay on NCI-H322M lung; 54.4% with HOP-62 NSCLC; 29.1% in the assay on NCI-H460 lung; 86.1% with HOP-92 NSCLC. Moreover, the growth with NCI-H522 lung is 58.9%; with A549/ATCC NSCLC, 57%; in the assay on 786-0 renal, 97.4%; with COLO 205 colon, 42%.
